# From PubChem BioAssay AID651636 (Sanford-Burnham Center for Chemical Genomics, 2012)
# The whole screen tested about 360,000 compounds, of which about 3,000 (0.83%) were called active. The sample holds actives, similar compounds and a random draw of the others, so the mix is not that of the screen. A number with no mark means an inactive call. Rule as the data show it: active = inhibition above about 38%; inactive = the rest.
# Molecular target: G-protein coupled receptor 183 (Homo sapiens) (UniProt P32249)
# Sequence (P32249 whole entry, looked up, the tested form may be a part): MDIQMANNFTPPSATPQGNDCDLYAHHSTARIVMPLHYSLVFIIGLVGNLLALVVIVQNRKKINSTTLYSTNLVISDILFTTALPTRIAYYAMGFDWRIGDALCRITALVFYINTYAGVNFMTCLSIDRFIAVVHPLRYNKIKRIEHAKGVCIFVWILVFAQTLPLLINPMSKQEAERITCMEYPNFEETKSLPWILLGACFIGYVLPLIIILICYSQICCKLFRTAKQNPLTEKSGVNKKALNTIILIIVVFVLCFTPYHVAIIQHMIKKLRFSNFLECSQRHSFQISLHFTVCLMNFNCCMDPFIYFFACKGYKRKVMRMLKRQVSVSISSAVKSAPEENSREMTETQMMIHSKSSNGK
# Assay: blockers of oxysterol-driven EBI2 arrestin signaling – cell-based, luminescence, 7a,25-OHC stimulation, uHTS, primary screen (AID 651636);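 also: enzyme fragment complementation signal reports receptor beta-arrestin coupling in cells; 0% = agonist plus DMSO wells and 100% = wells without agonist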
# Conditions: EBI2 beta-arrestin recruitment, 7a,25-OHC stimulated, at 5 µM, hits give high values
row,SMILES,inhibition
1,COC(=O)C1=C(c2ccc(F)cc2OCc2ccccc2)C[C@@H]2CC[C@H]1N2C(=O)NCc1ccc(OC)c(OC)c1,9.54%
2,O=C(COc1ccc2ccccc2c1)N1CCN(Cc2ccncc2)CC1,66.2% (active)
3,CC(c1ccccc1)(c1ccccc1)c1ccncc1,11.4%
4,O=C(Cc1ccccc1[N+](=O)[O-])N1CCN(Cc2ccc3c(c2)OCO3)CC1,5.95%
5,O=C1NC(=O)N(CCc2ccc(F)cc2)C(=O)/C1=C/C=C/c1ccccc1,58.5% (active)
6,COc1cccc(C(=O)N2C[C@H]3C[C@@H](C2)c2cccc(=O)n2C3)c1,-6.08%
7,C[C@H]1CN([C@@H](C)CO)C(=O)CCCn2nncc2CO[C@H]1CN(C)C(=O)Oc1cccc2ccccc12,-6.15%
8,COC(=O)C1=C(c2ccc(OCc3ccccc3)cc2)C[C@@H]2CC[C@H]1N2C(=O)NCc1ccc(Cl)cc1,22.1%
9,COC(=O)C1=C(c2ccccc2OCc2ccccc2)C[C@@H]2CC[C@H]1N2C(=O)NCc1ccc(OC)cc1,26.2%
10,Cc1cc(C)c2c(c1)NP(=S)(c1ccccc1)N2 (stereo not given),11.1%
11,CN(c1ccccc1)c1ccc([N+](=O)[O-])c2nonc12,1.86%
12,CCC(=O)c1ccc(OCC(=O)N2CCN(CC(=O)Nc3ccc(C)cc3)CC2)cc1,6.66%
13,CN(C)c1nc(N(C)C)nc(N(C#N)CCCl)n1,2.53%
14,COC(=O)C1=C(c2ccc(OCc3ccccc3)cc2)C[C@@H]2CC[C@H]1N2C(=O)NCc1cccc(F)c1,64.5% (active)
15,O=C(CCC(=O)N1C[C@H]2C[C@@H](C1)c1cccc(=O)n1C2)NCc1ccccc1C(F)(F)F,-0.966%
16,CC(=O)Nc1ccccc1C(=O)OCC(=O)c1cccc2ccccc12,12.7%
17,CC(C)(C)[C@]1(O)C[C@@H]2OC(=O)C[C@@]23C(=O)O[C@@H]2OC(=O)[C@H](O)[C@]213,-2.99%
18,CCc1ccc(OCC(=O)N2CCN(CC(=O)Nc3ccccc3Cl)CC2)cc1,73.1% (active)
19,COc1ccc(NC(=O)c2cn(CCC#N)nc2-c2ccc([N+](=O)[O-])cc2)cc1,-6.27%
20,O=C(CN1CCCCC1)Nc1ccc(Br)cc1C(=O)c1ccccc1Cl,-11.6%
21,COC(=O)C1=C(c2cccc(OCc3ccccc3)c2)C[C@@H]2CC[C@H]1N2C(=O)NCc1ccc(Br)cc1,19%
22,CC[N+](CC)(CC)CCCCCCCCCC[N+](CC)(CC)CC,2.47%
23,CC(=O)OC1C2(CC3N4C(=O)C5(CO)SSC4(CC31O)C(=O)N5C)OC(C)C(C)(C)C2=O (stereo not given),94.4% (active)
24,CC(C)c1ccc(OCC(=O)N2CCCN(C)CC2)cc1,2.02%
25,CCOP(=S)(OCC)C(O)CCCCCn1c(=O)c(F)cn(C2CCCO2)c1=O (stereo not given),-1.97%
